# From PubChem BioAssay AID1423 (NMMLSC, 2008)
# The whole screen tested about 220,000 compounds, of which about 750 (0.34%) were called active. Rule as the data show it: active = response below about 60% or above about 140%; inactive = in between. The list comes from a sample in which actives are over-represented; it also holds similar structures and randomly drawn compounds.
# Target: Guanine nucleotide-binding protein G(o) subunit alpha (Homo sapiens) (UniProt P09471)
# Assay: RGS8-Galphao binding modulators, primary screen, biochemical, multiplexed bead flow cytometry (AID 1423);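 also: Galphao activated as the GDP aluminium fluoride complex binding bead-coupled RGS8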
# Conditions: at 10 µM, actives lie on both sides
# Guanine nucleotide-binding protein G(o) subunit alpha (Homo sapiens), sequence (P09471 whole entry, looked up): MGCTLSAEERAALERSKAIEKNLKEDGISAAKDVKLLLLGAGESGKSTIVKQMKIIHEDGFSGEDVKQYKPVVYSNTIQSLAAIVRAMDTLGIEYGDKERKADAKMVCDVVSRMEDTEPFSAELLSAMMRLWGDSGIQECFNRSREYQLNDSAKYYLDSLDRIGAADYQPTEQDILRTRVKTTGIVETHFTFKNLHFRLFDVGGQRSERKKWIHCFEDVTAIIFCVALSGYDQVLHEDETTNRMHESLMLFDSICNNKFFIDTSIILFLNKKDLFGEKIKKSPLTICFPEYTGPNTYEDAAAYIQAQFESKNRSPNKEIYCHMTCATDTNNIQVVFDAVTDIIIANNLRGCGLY
row,SMILES,response (percent of control binding)
1,CC(=O)c1cccc(-n2nnnc2SCC(=O)NNC(=O)C2CCCCC2)c1,91.2% (inactive)
2,Cc1ccccc1OCC(O)CN1CCN(c2ccccn2)CC1 (stereo not drawn),99.3% (inactive)
3,N#Cc1nc(COc2ccc(-c3ccccc3)cc2)oc1NCc1cccnc1,167% [activator] (active)
4,CC(=O)Nc1ccc(N2C(=O)CCC2=O)cc1C,100% (inactive)
5,O=C(COC(=O)c1ccc[nH]c1=O)Nc1ccc2c(c1)OC(F)(F)O2,104% (inactive)
6,Cc1nc(N2CCOCC2)nc2c1CCCC2,99.2% (inactive)
7,COc1ccc(OC)c(/C=N/NC(=O)CSc2nnc(C)n2-c2ccccc2)c1,95.2% (inactive)
8,O=C(COC(=O)CC1CC2CCC1C2)NC(=O)NC1CCCC1 (stereo not drawn),102% (inactive)
9,CCn1c(CSCc2c(Cl)cccc2Cl)n[nH]c1=S,55.5% (active)
10,O=C(Oc1ccccc1C(=S)N1CCCCC1)c1cc([N+](=O)[O-])cc([N+](=O)[O-])c1,95.2% (inactive)
11,CCCn1nnnc1NC(=O)COc1ccc(Cl)cc1C,11.9% (active)
12,CC(C)(C)C1C/C(=C/c2ccco2)C(=O)/C(=C/c2ccco2)C1 (stereo not drawn),97.5% (inactive)
13,C[C@H](NC(=O)c1ccccc1Cl)C(=O)OCCOc1cccc(Cl)c1,105% (inactive)
14,O=C(CCCl)Nc1ccc(S(=O)(=O)NCc2ccco2)cc1,98.5% (inactive)
15,CC(C)NC(=O)c1ccc(Sc2ccccc2)c([N+](=O)[O-])c1,103% (inactive)
16,C=CCNC(=O)COC(=O)c1ccccc1C(=O)N(C)C1CCCCC1,103% (inactive)
17,CCOc1cc(NC(=O)c2ccccn2)c(OCC)cc1NC(=O)c1ccc(OC)cc1,103% (inactive)
18,Cn1nc(-c2ccccc2)c(CO)c1Sc1ccccc1,95.1% (inactive)
19,O=C(N/N=C/c1cccc([N+](=O)[O-])c1)c1ccncc1,99.5% (inactive)
20,O=C(C1CC1)N1N=C2CCCCC2C1(O)C(F)(F)F (stereo not drawn),100% (inactive)
21,NC(=O)C1(N2CCCCC2)CCN(C2CC(=O)N(Cc3ccc(N4CCCC4=O)cc3)C2=O)CC1 (stereo not drawn),97.6% (inactive)
22,S=c1[nH]nc(CSCc2ccc(Cl)cc2Cl)n1-c1ccccc1,92.7% (inactive)
23,COc1ccccc1-n1c(-c2cc(-c3ccco3)[nH]n2)n[nH]c1=S,6.3% (active)
24,CC(=O)NC1C(OCc2ccccc2)OC(COC(C)=O)C(OC(C)=O)C1OC(C)=O (stereo not drawn),105% (inactive)
25,Cc1ccc(N(CC(O)CN2CCCC2)S(=O)(=O)c2ccccc2)cc1 (stereo not drawn),97.6% (inactive)
26,Clc1ccc(Nc2ncnc3c2nnn3Cc2ccccc2)cc1,99.3% (inactive)
27,Cc1ccc(N2C(=O)C(Cc3ccccc3)NC2=S)cc1 (stereo not drawn),102% (inactive)
28,Cn1cc(-c2ccccc2)cc(C#N)c1=O,103% (inactive)
